# Bioassay records: PubChem BioAssay, several laboratories
# PfHsp90 yeast 2 – reduces growth (ATP signal) of yeast expressing P. falciparum Hsp90; inhibition, % at 9.4 µM; S. cerevisiae expressing PfHsp90, BacTiter-Glo ATP, 48 h; yeast lacking PDR1 and PDR3 efflux regulators; 310,000 compounds, 0.32% hits; AID 504621;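 active = every replicate shows inhibition above about 80%, whatever the replicate mean, limit read from the data; inconclusive = mean inhibition reaches the set limit but some replicate falls short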;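 note: 0% = DMSO neutral controls and 100% = 20 µM radicicol positive controls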
# tim10-1 inh – growth inhibitors of tim10-1 mutant yeast; S. cerevisiae tim10-1 ts strain growth, BacTiter-Glo, 24 h; inhibition, % at 20 µM; 330,000 compounds, 2.2% hits; AID 463190;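 active = inhibition of at least 40%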;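 note: mutant grown at 25 °C; 0% = DMSO wells with yeast and 100% = wells holding no yeast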
# SKKanGAS inh – inhibitors of SKKanGAS S. pyogenes growth in kanamycin (SK-promoter or general growth effect); BacTiter-Glo, 6 h; inhibition, % at 7.5 µM; 300,000 compounds, 1.3% hits; AID 1662;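 active = mean replicate score, as percent of positive control median, at least 50; inconclusive = mean below 50 but one replicate at or above 50; inactive = mean and every replicate below 50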;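 note: strain carries kanamycin resistance gene driven by streptokinase promoter and grows in 40 µg/ml kanamycin; loss of luminescence reflects streptokinase promoter inhibition or plain growth inhibition; 0% = median of DMSO wells and 100% = positive control at its reference dose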
# NALP3 yeast inh – blocks the NALP3 inflammasome reconstituted in yeast; Yeast reconstituted NLRP3/ASC/caspase-1, beta-gal luminescence, 24 h; inhibition, % at 10 µM; 330,000 compounds, 0.39% hits;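 active = inhibition of 50% or more; inactive = inhibition below 50%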;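 note: plate controls were induced DMSO wells for no effect and uninduced yeast grown without galactose for full effect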
# tim23-1 inh – inhibits growth of tim23-1 mutant yeast; AID 463212; 330,000 compounds, 1.3% hits; S. cerevisiae tim23-1 growth, BacTiter-Glo luminescence, 24 h; inhibition, % at 20 µM;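 active = growth inhibition of the mutant yeast at or above 50%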;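 note: temperature-sensitive mutant grown at 25 °C; plate controls were DMSO-treated mutant yeast for no effect and medium wells lacking yeast for full effect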
# TIM10 inh – growth inhibitors of TIM10 yeast strain | S. cerevisiae TIM10 strain growth, BacTiter-Glo luminescence, 24 h | inhibition, % at 10 µM | 330,000 compounds, 1.4% hits | AID 463195;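 active = inhibition of 40% or more at the single tested concentration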;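 note: wild-type TIM10 isogenic control strain grown at permissive 25 °C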
# * hit, by the source's call; ? = inconclusive; . = no result shown. Only some compounds are listed: those with a hit (about 4.6% of all), similar ones and a draw of the others.
SMILES,PfHsp90 yeast 2,tim10-1 inh,SKKanGAS inh,NALP3 yeast inh,tim23-1 inh,TIM10 inh
Cc1noc(C)c1C(=O)OC(C)C(=O)N(C)c1ccccc1 (centres undefined),6,4,.,17,14,-7
C[C@H](OC(=O)N1CCN(C(c2ccccc2)c2ccccc2)CC1)[C@@H]1O[C@@]2(C)CCC[C@H]1O2,-8,26,5,-7,38,26
CCN1C(=O)/C(=C\c2ccc(-c3cccc(C(=O)OC)c3)o2)SC1=Nc1ccc(C(=O)O)cc1,.,7,46,9,-12,0
Cc1cccc(N2CCN(C(=O)Cn3sc4nc(C)cc(C)c4c3=O)CC2C)c1 (centres undefined),167*,-48,-2,-6,-2,-6
CCOC(=O)Cc1csc(NC(=O)CN2CCOCC2)n1,-9,-9,0,0,-15,2
Cc1cc(=O)[nH]c(N/N=C/c2c[nH]c3ccccc23)n1,-32,-14,-9,-13,2,-19
O=C(Nc1cccc(-c2nc3cccnc3s2)c1)c1ccco1,-43,-63,-4,33,47,4
CCOC(=O)c1c(NC(=S)NCCc2ccccc2)sc2c1CC(C(C)C)OC2 (centres undefined),-6,20,101*,10,-3,9
COc1c(CC=C(C)C)cc(C2CC(=O)c3c(O)cc(O)cc3O2)c(CC=C(C)C)c1O (centres undefined),.,23,109*,8,-1,-3
O=C(Nc1ccn(Cc2c(F)c(F)cc(F)c2F)n1)c1ccc(COc2ccc(Cl)cc2Cl)o1,-3,31,50*,-14,27,28
CCCn1c(C(CO)Nc2nc(-c3cccc(Br)c3)cs2)nc2ccccc21 (centres undefined),-88,39,96*,-3,38,30
COc1cccc(/C=C2\N=C(SC)SC2=O)c1OC,21,29,14,12,18,28
Cc1ccc(OC(=O)c2cccc(S(=O)(=O)N3CCN(C)CC3)c2)c(Br)c1,7,7,-3,23,32,-7
Cn1ncc([N+](=O)[O-])c1C(=O)Nc1ccc(-c2ccccc2)cc1,-25,3,6,35,4,11
Cc1ccccc1C(=O)Nc1ccnn1C1CCN(C(=O)c2ccoc2)CC1,-9,9,0,-2,6,6
COc1ccccc1Cn1nnc2c(=O)[nH]c(C3CCN(C(=O)c4ccccc4Cl)CC3)nc21,-1,14,91*,16,5,5
O=C(Nc1ccccc1)c1cc2ccc3ccccc3c2s1,-2,-18,-3,10,0,0
O=C(c1ccc(Br)o1)N1N=C(c2ccc(Cl)cc2)CC1c1ccco1 (centres undefined),-23,21,60*,10,50,9
N#C/C(=C\c1cccc([N+](=O)[O-])c1)C(=O)NCc1ccc(Cl)cc1,105*,.,.,.,.,.
COc1cc(/C=C/C(=O)OCC(=O)c2c(N)n(C)c(=O)n(C)c2=O)ccc1OCC#N,15,3,56*,4,0,-13
CCCc1cc(=O)n2[nH]cc(-c3ccc(Cl)cc3)c2n1,1,-10,85*,15,3,3
Cc1ccc(-c2cc(-c3ccc(F)cc3)c(C#N)c(N)n2)o1,120*,28,-13,30,25,15
O=[N+]([O-])c1cc(C(F)(F)F)cc([N+](=O)[O-])c1NCCNC(=S)Nc1ccc(Cl)c(Cl)c1,4,37,102*,19,28,10
O=C(COc1cccc(Cl)c1)Nc1ccccc1N1CCCCC1,.,11,66*,23,21,9
COc1ccc(-c2cc(C(F)(F)F)nc(SCC(=O)N3CCOCC3)n2)cc1OC,5,9,-1,11,15,-7
SMILES,PfHsp90 yeast 2,tim10-1 inh,SKKanGAS inh,NALP3 yeast inh,tim23-1 inh,TIM10 inh
O=C(c1cccs1)N1CCC(c2nc3c(nnn3Cc3ccccc3Cl)c(=O)[nH]2)CC1,-7,13,52*,23,16,-10
COc1cc(C(=O)NCCN2CCN(C(=O)c3cc(OC)c(OC)c(OC)c3)CC2)cc(OC)c1OC,-20,-3,-3,10,3,6
O=C(CSc1nc(=O)n(CCCN2CCOCC2)c2c1CCCC2)Nc1ccc(Cl)cc1,-15,-11,-5,13,-18,13
c1ccc(-c2ccc(C3=Nn4c(nnc4-c4cccs4)SC3)cc2)cc1,0,-9,51*,2,24,12
COc1ccc2nc(N3C(=O)C(O)=C(C(=O)c4ccco4)C3c3ccc(C)o3)sc2c1 (centres undefined),.,7,.,32,21,-8
O=C(Nc1ccc(-c2csc(Nc3ccc(Cl)cc3)n2)cc1)c1ccccc1,-29,-8,.,-1,12,1
Cc1noc(C)c1COc1ccccc1C(=O)N(C)Cc1ccc(F)cc1,.,21,.,8,18,16
NC(=O)CC(NC(=O)c1ccccc1)c1ccc(N2CCN(c3ccccc3)CC2)c([N+](=O)[O-])c1 (centres undefined),4,-13,-1,5,-11,-2
CCOC(=O)c1[nH]c2ccc(F)cc2c1NC(=O)c1ccccc1C(=O)O,5,-5,84*,4,-6,-7
O=c1oc(Nc2cccc(Cl)c2)nc2ccccc12,-5,26,16,3,24,31
Clc1ccc(/C=N/NC(=Nc2ccccc2)c2ccccn2)c(Cl)c1,23,36,52*,20,33,16
Cc1ccc(O)c(C(=O)CC(=O)c2ccc(C(C)(C)C)cc2)c1,19,14,95*,20,29,-4
CN1CCN(C2=Cc3ccc(Cl)cc3Sc3ccc(F)cc32)CC1,-4,-12,60*,7,22,15
Cc1cccc2sc(NNC(=O)c3ccc(S(=O)(=O)N4CCc5ccccc5C4)cc3)nc12,-41,-3,59*,10,19,-31
CCCOc1cccc(-c2cc(C(=O)N/N=C/c3ccccn3)c3ccccc3n2)c1,-10,19,92*,15,41,27
Cc1ccc(-n2c(-c3ccccc3)n[nH]c2=S)cc1,-6,33,-2,15,24,21
COc1ccc(N2C(N)=NC(N)=NC2(C)C)cc1,.,.,73*,.,.,.
CCc1nnc(NS(=O)(=O)c2ccc(NCc3cc(Cl)cc(Cl)c3O)cc2)s1,2,-3,54*,23,10,8
Oc1ccc(C2=NN(c3ccccc3)C(c3ccc(F)cc3)C2)cc1 (centres undefined),120*,-4,81*,9,26,12
O=C(N/N=C/c1cc(Br)cc([N+](=O)[O-])c1O)c1ccc(NC(=O)c2ccc(F)cc2)cc1,5,3,59*,23,7,-2
CCn1ccnc1CN(C)C(=O)CCc1nnc(CCC2CCCCC2)o1,-2,10,-6,17,13,5
CCCCC(CC)CN1C(=O)/C(=C/c2ccncc2)SC1=S (centres undefined),.,33,87*,9,37,13
Cc1[nH]n2c(=O)cc(-c3ccc([N+](=O)[O-])cc3)nc2c1-c1ccccc1,10,16,102*,9,18,13
CCn1c(CNc2ccc(Cl)cc2)nnc1SCc1ccccc1,93*,-50,-1,6,18,15
